Screening data: PubChem, National Center for Advancing Translational Sciences (NCATS)
FLuc counter – inhibits or activates purified firefly luciferase, miR-21 counter-screen | P08659 | purified FLuc, Km substrates, luminescence inhibition | Potency, µM (series often up to 57.5 µM), most hits filed as inhibitors | 360,000 compounds, 6.9% hits | AID 588342; further: nearly all actives have a fitted effect of over 55% in size
Target sequence (P08659 whole entry, looked up): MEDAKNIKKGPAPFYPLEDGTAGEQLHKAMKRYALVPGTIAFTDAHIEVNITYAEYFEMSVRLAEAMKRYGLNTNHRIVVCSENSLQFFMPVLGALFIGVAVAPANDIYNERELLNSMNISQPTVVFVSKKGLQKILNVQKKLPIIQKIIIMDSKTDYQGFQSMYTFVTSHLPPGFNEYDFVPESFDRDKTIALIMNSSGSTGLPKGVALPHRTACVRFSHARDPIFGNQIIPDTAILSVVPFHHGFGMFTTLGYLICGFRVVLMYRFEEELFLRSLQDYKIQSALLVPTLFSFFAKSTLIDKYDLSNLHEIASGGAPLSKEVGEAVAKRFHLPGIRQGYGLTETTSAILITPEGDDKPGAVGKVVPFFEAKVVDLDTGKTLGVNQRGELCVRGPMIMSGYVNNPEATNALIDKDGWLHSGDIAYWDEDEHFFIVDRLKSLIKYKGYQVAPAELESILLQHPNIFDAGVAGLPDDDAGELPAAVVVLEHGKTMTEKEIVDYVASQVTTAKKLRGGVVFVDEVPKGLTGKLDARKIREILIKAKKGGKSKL
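Purified P. pyralis luciferase, 10 nM final, with Km-level 10 uM D-luciferin and 10 uM ATP in 50 mM Tris acetate pH 7.5, 10 mM Mg acetate, 0.01% Tween-20, 0.05% BSA; 6-point qHTS titration about 60 µM downward; luminescence read.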
SMN2 splice enh – enhancers of SMN2 splice variant expression. HEK293 SMN2-luciferase splicing reporter, luminescence, 30-36 h. Potency, µM (highest dose often 46.1 µM), usual class: activators. 210,000 compounds, 2.8% hits; further: nearly all actives have a fitted effect of over 55% in size
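qHTS luciferase splicing reporter: luminescence rises when SMN2 exon 7 is included in transfected HEK293 cells. Compound exposure lasted 30-36 h at 37C, with 4.5 mM final sodium butyrate as control, followed by a ONE-Glo read.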
ELG1 genotoxic – inducers of genotoxicity in HEK293T ELG1-luciferase cells. Potency, µM (highest dose often 46 µM), most hits filed as activators. AID 504466. HEK293T ELG1-luciferase reporter, luminescence, 16 h. 330,000 compounds, 1.3% hits; further: nearly all actives have a fitted effect of over 60% in size
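HEK293T cells expressing luciferase-tagged ELG1 were exposed to compound or DMSO vehicle for 16 hr at 37 °C and 5% CO2. Luciferase activity was then measured with ONE-Glo after 30 min at room temperature.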
NPC1 promoter act – activators of NPC1 promoter | 320,000 compounds, 2.4% hits | Huh7 NPC1 promoter luciferase reporter, 24 h | AID 485313 | Potency, µM (series often up to 9.22 µM), usual class: activators; further: nearly all actives have a fitted effect of over 60% in size
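In 1536-well qHTS, Huh7 cells harboring an NPC1 promoter–luciferase construct received compound for 24 h; activation was quantified by luminescence following luciferase reagent addition.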
ELG1 DNA repair – ELG1-dependent DNA repair inhibition. Potency, µM (highest dose often 46.1 µM), most hits filed as inhibitors. HEK293T ELG1-luciferase reporter, luminescence, 16 h; DNA damage induced by 5-fluorouridine. AID 504467. 330,000 compounds, 2.3% hits; further: nearly all actives have a fitted effect of over 55% in size
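Step one: seed 2,000 cells per well. Step two: pin-transfer compound or DMSO alongside 5-fluorouridine. Step three: incubate 16 hr, 37 °C, 5% CO2. Step four: add ONE-Glo, wait 30 min, read luminescence.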
Rab9 promoter act – activates the Rab9 promoter. Huh7 Rab9 promoter-luciferase reporter, luminescence, 24 h. Potency, µM (doses to about 9.22 µM), actives largely listed as activators. 320,000 compounds, 2.8% hits; further: nearly all actives have a fitted effect of over 60% in size
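Huh7 cells stably carrying a Rab9 promoter-luciferase reporter, 1500 cells per well in OP-MEM I with 10% FBS, treated with compound 24 hours at 37C. Luciferase activity read by luminescence after 10 minutes with Amplite reagent.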
Numbers stand for hits; i = inactive; ? = inconclusive; nt = no result given; [ ] = dose if it differs, or a comment. Compounds with a hit are over-represented: about 9.2% of the library has one in this group of screens. The call rests on the fitted dose curve; in most records, active means well fitted curve in the direction sought with a large enough effect; inconclusive means small, poorly fitted or top-dose-only effect, or another doubt; inactive means no such curve, though single readings can be large; an effect the other way counts as inactive or inconclusive.

SMILES	FLuc counter	SMN2 splice enh	ELG1 genotoxic	NPC1 promoter act	ELG1 DNA repair	Rab9 promoter act
COc1ccc(-c2ccc(-c3nnc(-c4cc(OC)ccc4OC)o3)cc2)cc1	i	i	i	i	?	i
Cc1ccc(Cl)cc1N1CCN(C(=O)c2ccc(CS(=O)Cc3ccc(Cl)cc3)o2)CC1 (stereo not drawn)	i	nt	i	i	i	i
O=C(COC(=O)c1ccc(Br)cc1)Nc1cccnc1Cl	i	nt	i	i	i	i
CCOc1ccc(-c2nc(CSCC(=O)NC3CC3)c(C)o2)cc1	?	nt	i	i	i	i
Cc1ccccc1-n1ncc2c1CC(C)(C)CC2NC(=O)CN1CCCC1=O (stereo not drawn)	i	nt	i	i	i	i
Cn1c(Cc2cccs2)nnc1SCC(=O)N1CCCc2ccccc21	i	i	i	i	?	i
c1cncc(CNCc2cccnc2)c1	nt	i[9.22 µM]	nt	nt	nt	nt
Cc1nnc2sc(SCc3ccccc3)nn2c1=O	i	i	i	i	?	i
Cc1ccc(/C=C/c2nc3ccccc3[nH]2)o1	0.849µM	3.98µM	?	0.708µM	?	0.447µM
CCc1ccccc1NC(=O)Cn1nc(-c2cc(C)ccc2C)c2c(c1=O)CCCC2	i	i	nt	nt	nt	nt
CN(C)CCCOC(=O)c1sc2ccccc2c1Cl	24µM	nt	i	i	?	i
COC(=O)c1ccc(C(NC(=O)OCc2ccccc2)/C(F)=C/[C@@H](C)C(=O)Nc2ccc(OC)cc2)cc1 (stereo partly drawn)	nt	i	nt	nt	nt	nt
CCc1ccc(/C=N/NC(=O)c2ccccn2)cc1	0.48µM	nt	?	0.45µM	?	0.13µM
COc1cc(/C=N/NC(=O)c2ccccc2)ccc1O	?	i	?	i	?	i
COc1ccc(-c2c(C)nn3c(C(F)(F)F)cc(-c4ccccc4)nc23)cc1	i	i	nt	nt	nt	nt
Clc1ccc(-c2cn3cc(Cl)ccc3n2)cc1	0.269µM	nt	1.3µM	3.55µM	?	0.794µM
COc1ccc(Br)cc1C1C(C(=O)Nc2ccc(C)cc2C)=C(C)Nc2ncnn21 (stereo not drawn)	i	i	nt	nt	nt	nt
COC(=O)c1ccc(NC(=S)NNC(=O)c2ccccc2)cc1	24µM	nt	i	i	i	i
COc1cc(NC(=O)CN(c2ccc(C)cc2)S(=O)(=O)c2cccc3nonc23)cc(OC)c1	i	i	nt	nt	nt	nt
Cc1ccc(Cn2ccnc2SCC(=O)Nc2nnc(C)s2)cc1	i	nt	nt	nt	nt	nt
COC(=O)Cc1[nH]n(-c2ccccc2)c(=O)c1C=Nc1ccc(C)cc1	9.53µM	nt	i	i	i	i
O=C(/C=C/c1ccccc1Cl)NCCc1ccccc1	19µM	?	i	?	?	?
COc1ccc(-c2csc3ncnc(N4CCN(c5ccccc5OC)CC4)c23)cc1	i	nt	i	i	13µM	i
CCC(C)[C@H]1CNCCN1CCc1cccc2ccccc12 (stereo partly drawn)	i	nt	i	i	i	i
COc1ccc(-n2nc(C(=O)NCC(=O)N3CCC(C(N)=O)CC3)c3ccccc3c2=O)cc1	11µM	nt	?	i	i	i
SMILES	FLuc counter	SMN2 splice enh	ELG1 genotoxic	NPC1 promoter act	ELG1 DNA repair	Rab9 promoter act
COc1ccc(C(=O)Nc2nnc(CCc3ccccc3)s2)c(OC)c1	?	nt	i	i	i	i
COc1ccc(N=Cc2ccc[nH]2)cc1	9.5µM	i	i	i	i	i
COc1ccc(N2CCN(C(=O)c3cccc(NC(=O)c4nsc5ccccc45)c3)CC2)cc1	9.5µM	nt	nt	nt	nt	nt
O=C(Nc1ccccc1)Nc1cccn(Cc2c(F)cccc2Cl)c1=O	11µM	nt	i	i	i	?
COc1ccc(-c2cc(C(=O)Oc3ccc(Br)cc3)c3ccccc3n2)cc1	?	i	nt	nt	nt	nt
COc1cccc2c(Cl)c(CCCl)c(C)nc12	21µM	i	i	i	i	i
COc1cc(OC)cc(C(=O)Nn2c(C)nc3ccccc3c2=O)c1	i	i	i	i	i	i
Cc1cc(C)n(-c2nnc3c4ccccc4n(C)c3n2)n1	4.8µM	nt	?	1.4µM	?	2.5µM
C#CCNC(=O)C1=C[C@@H](C)C[C@@H](OCc2ccc(CO)cc2)O1	i	nt	i	i	i	i
Cc1ccc(OCC(=O)Nc2cccc(OCc3cc(=O)n4ccccc4n3)c2)cc1C	i	nt	nt	nt	nt	nt
O=C(O)[C@@H](O)c1ccc(F)cc1	nt	i[9.22 µM]	nt	nt	nt	nt
CCN(Cc1ccccc1)C(=O)c1ccc(C(=O)N(CC)Cc2ccccc2)cc1	i	nt	i	i	i	i
S=C(NCCCN1CCOCC1)N1CCN(c2nc(-c3ccccc3)cs2)CC1	i	nt	i	i	?	i
Cc1ccc(C(=O)O)cc1Nc1nc2ccccc2n2nnnc12	17µM	?	nt	nt	nt	nt
CC(C)c1cc(-c2nc(-c3ccc(Cl)cc3)no2)n[nH]1	9.5µM	nt	nt	nt	nt	nt
COc1ccc(OC)c(NC(=O)CSc2nnc(NC(=O)c3ccco3)s2)c1	27µM	nt	i	i	i	i
O=C(CSc1nc2ccccc2s1)c1ccc(O)cc1O	13.5µM	nt	i	?	?	i[1.84 µM]
c1ccc(Nc2c(-c3c[nH]c4ccccc34)nc3ccccn23)cc1	?	15.8µM	nt	nt	nt	nt
COc1ccc(CN=C2NN=C(c3ccc(Cl)cc3)CS2)cc1	7.6µM	20µM	?	3.5µM	?	3.5µM
O=C1CC(c2ccc3c(c2)OCCO3)Oc2ccc([N+](=O)[O-])cc21 (stereo not drawn)	0.269µM	nt	0.651µM	?	?	0.562µM
CN1CCN(C(c2ccccc2)c2sc3nc(-c4ccco4)nn3c2O)CC1 (stereo not drawn)	i	nt	nt	nt	nt	nt
O=C(c1cc(COc2cccc(C(F)(F)F)c2)on1)N1C[C@H]2CC[C@H]1C2	15µM	nt	?	2.8µM	?	2.2µM
Cn1ncc([N+](=O)[O-])c1C(=O)Nc1ccc(Cl)cc1	i	nt	i	i	i	i
COc1cccc(-c2nnc3n(Cc4ccc(C)cc4)c(=O)c4ccccc4n23)c1O	i	nt	nt	nt	nt	nt
COc1ccc(CNC(=O)CCc2c(C)c3cc4c(C)coc4cc3oc2=O)cc1	i	i	nt	nt	nt	nt
CC(C)(C)C(=O)Nc1ccc(C(=O)OC2CCCCC2)cc1	4.3µM	35µM	?	1.4µM	?	1.4µM
CC1=C(C(=O)Nc2ccc(C)cc2Cl)C2(CCCCC2)OC1=O	i	i	nt	nt	nt	nt
Fc1cccc(Cl)c1Cn1nnc(-c2ccc3c(c2)OCO3)n1	12µM	13µM	?	?	?	?
Nc1nc2ccccc2n1C(=O)c1ccccc1	0.757µM	1.58µM	0.651µM	?	?	0.355µM
